Assay [1] in a line: HepG2 liver cancer cell viability effects, profiling panel, resazurin fluorescence, 24 h, PK04 Diversity Set (AID 1172). Further: test concentration not given here. The following applies: higher = more signal.
The nature of assay [2]: basal S. cerevisiae growth modulation, no modifier, primary screen, OD600, strain BY4716, 24 h, basal condition (AID 1173). Particulars: OD600, 24 h, higher = more signal, called active from +8 up or from −8 down.
Assay [3] in a line: MM1S myeloma cell viability, profiling panel, resazurin fluorescence, basal, 24 h, PK04 Diversity Set (AID 1174). Further: test concentration not given here. Particulars: higher = more signal, called active from +8 up or from −8 down.
The target in assay [4] is Dihydroorotate dehydrogenase (quinone), mitochondrial (Plasmodium falciparum (isolate 3D7)) (UniProt Q08210). In words: PfDHODH enzyme inhibitors, primary screen, biochemical, C-terminal His tag, absorbance 600 nm (AID 1175).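 Further: recombinant parasite enzyme with a five histidine tag at its C terminus; test concentration not given here.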 The following applies: DCIP absorbance 600 nm, higher = more signal, called active from +8 up or from −8 down.
Dihydroorotate dehydrogenase (quinone), mitochondrial (Plasmodium falciparum (isolate 3D7)), sequence (Q08210 whole entry, looked up): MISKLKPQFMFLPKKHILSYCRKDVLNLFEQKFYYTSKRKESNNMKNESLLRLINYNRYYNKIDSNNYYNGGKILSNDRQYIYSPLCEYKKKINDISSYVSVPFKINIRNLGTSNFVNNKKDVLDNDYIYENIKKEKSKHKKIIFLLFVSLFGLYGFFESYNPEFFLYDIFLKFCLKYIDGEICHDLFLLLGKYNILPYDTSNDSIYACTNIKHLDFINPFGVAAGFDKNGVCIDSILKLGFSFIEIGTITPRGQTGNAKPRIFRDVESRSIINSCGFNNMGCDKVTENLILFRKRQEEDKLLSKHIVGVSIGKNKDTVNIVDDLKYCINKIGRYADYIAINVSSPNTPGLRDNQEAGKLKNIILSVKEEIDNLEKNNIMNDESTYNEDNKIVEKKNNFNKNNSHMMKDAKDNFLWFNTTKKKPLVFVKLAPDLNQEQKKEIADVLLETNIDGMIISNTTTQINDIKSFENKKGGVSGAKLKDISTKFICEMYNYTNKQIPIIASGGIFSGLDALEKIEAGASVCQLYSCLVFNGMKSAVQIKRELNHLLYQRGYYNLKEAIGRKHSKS
A short description of assay [5]: P. aeruginosa biofilm formation inhibitors, primary screen, strain PAO1, LB-PBS medium, absorbance 600 nm (AID 1176). Further: test concentration not given here. The following applies: P. aeruginosa PAO1 growth/biofilm, A600, 12 h; higher = more signal.
The nature of assay [6]: S. cerevisiae RM11-1a growth modifiers, primary screen, strain RM11-1a, OD600, basal, 24 h (AID 1177).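 Further: cultures grown under basal conditions with no added stressor; test concentration not given here.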 The following applies: OD600, 24 h, higher = more signal, called active from +8 up or from −8 down.
Assay [7] in a line: E. coli acrAB mutant growth effects, primary screen, E. coli filamentation inducers, strain DRC39, OD650, 24 h (AID 1178).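 Further: growth measured as culture turbidity by optical density at 650 nm; test concentration not given here.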 The following applies: higher = more signal, called active from +8 up or from −8 down.
Assay [8] in a line: E. coli acrAB mutant growth effects, primary screen, E. coli filamentation inducers, strain DRC39, OD650, 48 h (AID 1179).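 Further: screen aims at cell division blockers that make cells filament.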 Particulars: E. coli DRC39 delta-acrAB growth, higher = more signal, called active from +8 up or from −8 down.
The nature of assay [9]: RPMI8226 myeloma cell viability, profiling panel, resazurin fluorescence, basal, 24 h, PK04 Diversity Set (AID 1180).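 Further: RPMI8826 multiple myeloma cell line at 5000 cells per well; test concentration not given here.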 Particulars: higher = more signal.
Assay [10] addresses E3 ubiquitin-protein ligase XIAP (Homo sapiens) (UniProt P98170). The assay can be described thus: XIAP binders, primary screen, biophysical, small-molecule microarray, fluorescence 635 nm (AID 1181).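 Further: score merges 667 nm emission and signal to noise over triplicate slides.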 Particulars: small-molecule microarray binding, higher = more signal.

Activity calls are given as the source filed them. Unless noted, how the calls were made is not given here.

E3 ubiquitin-protein ligase XIAP (Homo sapiens), sequence (P98170 whole entry, looked up): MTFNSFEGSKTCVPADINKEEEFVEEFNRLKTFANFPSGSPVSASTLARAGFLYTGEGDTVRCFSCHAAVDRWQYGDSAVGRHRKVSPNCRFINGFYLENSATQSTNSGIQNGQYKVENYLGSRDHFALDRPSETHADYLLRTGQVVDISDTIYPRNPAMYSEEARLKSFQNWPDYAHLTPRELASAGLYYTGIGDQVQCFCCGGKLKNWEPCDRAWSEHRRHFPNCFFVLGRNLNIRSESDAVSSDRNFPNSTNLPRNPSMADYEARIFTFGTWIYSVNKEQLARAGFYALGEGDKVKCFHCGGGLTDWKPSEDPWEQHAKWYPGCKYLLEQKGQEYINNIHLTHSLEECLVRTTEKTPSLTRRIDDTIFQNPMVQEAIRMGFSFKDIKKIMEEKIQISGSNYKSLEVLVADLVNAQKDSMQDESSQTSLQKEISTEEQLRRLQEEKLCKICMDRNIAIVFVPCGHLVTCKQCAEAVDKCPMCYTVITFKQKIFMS

As to `CO[C@H]1O[C@H](CO)[C@@H](OC(=O)Nc2cccc(F)c2)[C@H](OC(=O)Nc2ccccc2)[C@H]1OC(=O)Nc1ccccc1`, the z-score in assay [1] was -2.71; in assay [2] it was 0.311 (inactive); in assay [3], -4.75 (inactive); in [5] it was -0.261 (inactive); in [6], 1.77 (inactive); in [7], 1.11 (inactive). The z-score was 0.194 (inactive) in assay [8] and -4.5 in assay [9]. Besides, the figures for the composite z-score in assay [4] and in [10] were -0.599 (inactive) and 0.072, respectively.

In the case of `CC1CC/C=C\[C@H]2OC34C=CCN(Cc5ccccc5)C(=O)[C@H]3N(C(C)CO)C(=O)[C@@H]4C2C(=O)O1` (stereo not given in full), the z-score in [1] was 0.36; in [2] it was -1.39 (inactive); in assay [3] it was 0.678 (inactive); in [5] it was -0.525 (inactive); in [6], -0.0642 (inactive); in [7], 0.492 (inactive). Moreover, the z-score was 1 (inactive) in assay [8] and 0.233 in [9]. Also, the composite z-score is -0.166 (inactive) in assay [4] and 0.0772 in [10].

In the case of `O=C1OCCC=C[C@H]2OC34C=CCN(CCN5CCOCC5)C(=O)[C@H]3N(CCCCCO)C(=O)[C@@H]4C12` (stereo not given in full), the z-score in [1] was -0.123; in [2], -0.987 (inactive); in assay [3] it was 0.673 (inactive); in assay [5], -0.484 (inactive); in [6], -0.112 (inactive); in [7] it was 0.298 (inactive). Further, the values for the z-score in assay [8] and in assay [9] were 0.732 (inactive) and 0.571, respectively. In addition, the values for the composite z-score in assay [4] and in assay [10] were 0.233 (inactive) and -0.0144, respectively.

On to `O=C1[C@@]23C=C(Br)[C@H](C[C@@H]2COC3)[C@]12CO2`, for which the z-score was -0.845 in assay [1]; -10.2 (active) in [2]; -0.874 (inactive) in [3]; 0.732 (inactive) in [5]; -0.384 (inactive) in [6]; -0.0135 (inactive) in assay [7]. Also, the z-score is -0.0637 (inactive) in [8] and -0.741 in assay [9]. The composite z-score is -1.91 (inactive) in [4] and -0.105 in [10].

Regarding `C[N+](C)(C)CCCC[C@@H]1NC(=O)[C@H]2C[C@@H](C(=O)NCCCCCCNC(=O)CS)[C@@H](c3ccc(O)cc3)N2C1=O`, the z-score in assay [1] is -0.935; in [2], 0.123 (inactive); in [3] it was -0.476 (inactive); in assay [5] it was -0.0059 (inactive); in [6], -0.0807 (inactive); in [7], 0.0109 (inactive). Further, the z-score in assay [8] was -0.643 (inactive); in assay [9] it was -0.862. Moreover, the values for the composite z-score in [4] and in [10] were 0.0966 (inactive) and -0.0272, respectively.

Consider `COCCCNC(=O)[C@@]1(CCS(=O)(=O)c2ccccc2)N=C(c2ccc(OCCCO)cc2)O[C@H]1c1ccccc1N=[N+]=[N-]`, for which the z-score is 0.531 in assay [1]; -0.865 (inactive) in [2]; -0.368 (inactive) in [3]; -0.385 (inactive) in [5]; -0.488 (inactive) in [6]; 1.28 (inactive) in assay [7]. In addition, the z-score is 0.863 (inactive) in assay [8] and -0.264 in [9]. The composite z-score in [4] is -0.396 (inactive); in [10], -0.005.

As for `C=C(CCCC)C(=O)CC[C@@H](OC(C)=O)c1ccc(CO)o1`, the z-score in assay [1] was 0.519; in [2], -12.9 (active); in [3] it was 0.292 (inactive); in assay [5], 1.27 (inactive); in assay [6], -0.944 (inactive); in [7], 0.435 (inactive). The z-score in [8] was 0.339 (inactive); in assay [9], 0.624. The composite z-score is -8.56 (active) in [4] and 0.151 in assay [10].

For the compound `C#CCN1[C@@H](Cc2ccc(O)cc2)C(=O)O[C@H](Cc2ccccc2)[C@@H]1/C=C/C1CC1`, the z-score was -1.9 in assay [1]; -2.19 (inactive) in assay [2]; -1.08 (inactive) in assay [3]; -0.353 (inactive) in [5]; 0.168 (inactive) in [6]; 0.75 (inactive) in assay [7]. Further, the z-score in assay [8] is 0.665 (inactive); in assay [9], -1.21. The composite z-score was -0.652 (inactive) in assay [4] and 0.0664 in assay [10].

As to `COC(=O)[C@@]1(Cc2ccc(OC)cc2)[C@H]2c3cc(C(=O)N4CCCC4)n(CCCNc4ncc(C(F)(F)F)cc4Cl)c3C[C@H]2CN1C(=O)c1ccccc1`, the z-score in [1] is 0.808; in assay [2], 1.01 (inactive); in assay [3] it was -1.12 (inactive); in assay [5], -0.0982 (inactive); in [6] it was 0.398 (inactive); in [7], -0.0379 (inactive). In addition, the z-score in [8] was -0.816 (inactive); in assay [9] it was -2.67. The composite z-score was -0.199 (inactive) in assay [4] and 0.0986 in [10].

With `O=C1O[C@H](c2ccccc2)[C@H](c2ccccc2)N2[C@H]1[C@@H](C(=O)NC[C@H](O)c1ccccc1)[C@]1(C(=O)Nc3ccccc31)[C@H]2c1ccc(O)cc1`, the z-score is -1 in [1]; 0.0934 (inactive) in [2]; -1.16 (inactive) in assay [3]; 0.346 (inactive) in assay [5]; 1.46 (inactive) in assay [6]; 0.759 (inactive) in assay [7]. Further, the z-score in assay [8] was 0.315 (inactive); in [9], -2.77. Besides, the results for the composite z-score in assay [4] and in [10] were 0.668 (inactive) and 0.166, respectively.

`CC1CC/C=C\[C@H]2OC34C=CCN(Cn5nnc6ccccc65)C(=O)[C@H]3N(CCCCCO)C(=O)[C@@H]4C2C(=O)O1` (stereo not given in full): the z-score in assay [1] is 0.786; in assay [2], 0.0153 (inactive); in assay [3], -0.88 (inactive); in [5], 0.193 (inactive); in [6], 0.0538 (inactive); in assay [7], 0.67 (inactive). The z-score in assay [8] was 0.434 (inactive); in assay [9], 0.796. Also, the composite z-score in assay [4] is 0.374 (inactive); in assay [10] it was -0.148.

For the compound `CC(CO)N1C(=O)[C@@H]2C3C(=O)OCCC/C=C\[C@H]3OC23C=CCN(CCN2CCOCC2)C(=O)[C@@H]13` (stereo not given in full), the z-score in [1] is -0.167; in assay [2], -0.193 (inactive); in [3], -0.72 (inactive); in [5] it was 0.053 (inactive); in assay [6] it was -0.137 (inactive); in assay [7], 0.218 (inactive). In addition, the z-score in assay [8] is 0.685 (inactive); in [9], -0.784. In addition, the composite z-score in assay [4] was -0.387 (inactive); in [10], 1.01.

Regarding `O=C1O[C@@H](c2ccccc2)[C@@H](c2ccccc2)N2[C@@H](c3ccc(OCCO)cc3)[C@]3(C(=O)Nc4ccc(C#CCCO)cc43)[C@@H](C(=O)NC[C@H](O)c3ccccc3)[C@H]12`, the z-score in [1] is 0.148; in [2] it was 1.49 (inactive); in assay [3], 0.428 (inactive); in assay [5] it was 2.78 (inactive); in [6] it was 2.97 (inactive); in assay [7], 0.968 (inactive). The z-score in assay [8] was 1 (inactive); in [9] it was 0.671. In addition, the composite z-score in [4] is 1.47 (inactive); in assay [10], -0.0249.

The values are drawn from PubChem BioAssay.
